# AHR act – AHR activators, primary screen, cell-based, luminescence, luciferase reporter, human. AHR-responsive luciferase reporter cells. Aryl hydrocarbon receptor (Homo sapiens), P35869. activation, % at 5 µM. hit rate 2.5% among 320,000; in the data active = activation above about 47%;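 note: 0% = vehicle wells and 100% = reference agonist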
# HIF act – HIF pathway transcriptional activators, primary screen, cell-based, U2OS HRE-luciferase, luminescence; U2OS HRE-luciferase reporter; normalized: DMSO 0%, desferrioxamine 100%; activation, % at 7.5 µM (by protocol); hit rate 0.32% among 300,000; AID 1910, 2009;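 active = mean activation of at least 10% of the iron chelator positive control signal, with at least half of replicates also reaching 10%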
# HGIII-sPLA2 inh – human group III sPLA2 inhibitors, primary screen, biochemical, QFRET, BODIPY PC-A2 liposome substrate; Group 3 secretory phospholipase A2 (Homo sapiens), Q9NZ20; QFRET BODIPY PC-A2 liposome hydrolysis, fluorescence; inhibition, % at 12.2 µM; hit rate 0.56% among 370,000; AID 743126, 2013;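 active = inhibition above mean plus 3 SD of compounds lying within the high and low control bounds, cut at about 19% in these data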;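 note: 0% = median of test compound wells and 100% = no enzyme DMSO wells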
# Target sequence (Q9NZ20 whole entry, looked up): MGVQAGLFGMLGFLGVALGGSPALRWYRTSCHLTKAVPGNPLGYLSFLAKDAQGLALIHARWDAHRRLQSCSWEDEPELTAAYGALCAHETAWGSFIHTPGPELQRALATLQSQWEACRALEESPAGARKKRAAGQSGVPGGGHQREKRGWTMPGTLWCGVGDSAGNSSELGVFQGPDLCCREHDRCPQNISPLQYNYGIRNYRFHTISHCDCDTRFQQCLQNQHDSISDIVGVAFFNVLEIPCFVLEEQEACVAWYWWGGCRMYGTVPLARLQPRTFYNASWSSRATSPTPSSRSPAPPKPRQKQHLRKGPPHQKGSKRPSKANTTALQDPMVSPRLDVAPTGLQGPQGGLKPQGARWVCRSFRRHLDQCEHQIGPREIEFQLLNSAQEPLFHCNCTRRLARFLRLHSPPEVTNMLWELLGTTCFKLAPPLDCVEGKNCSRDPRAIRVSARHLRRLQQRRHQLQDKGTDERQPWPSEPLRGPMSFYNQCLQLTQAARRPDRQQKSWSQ
# PLC-gamma1 inh – PLC-gamma1 enzyme inhibitors, primary screen, biochemical, fluorescence, purified enzyme; 1-phosphatidylinositol 4,5-bisphosphate phosphodiesterase gamma-1 (Homo sapiens), P19174; AID 720700, 2013; hit rate 0.84% among 370,000; fluorogenic substrate; inhibition, % at 12.2 µM; in the data active = inhibition above about 9.5%
# PLC-beta3 inh – human PLC-beta3 inhibitors, primary screen, biochemical, fluorescence. 1-phosphatidylinositol 4,5-bisphosphate phosphodiesterase beta-3 (Homo sapiens), Q01970. Purified PLC-beta3, fluorogenic substrate. inhibition, % at 12.2 µM. hit rate 0.18% among 370,000. AID 720704, 2013; in the data active = inhibition above about 11%;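 note: 0% = median of compound wells on plate and 100% = full blocker control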
# CR mimetic SO – reduction of superoxide in aged yeast, primary screen, HTS; S. cerevisiae aged cells, superoxide DHE fluorescence; active compounds read low; superoxide response (% of plate mean), % at 10 µM; hit rate 0.18% among 330,000;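 active = superoxide response under a set limit, about three screen SD below normal, cut at about 65% in these data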;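 note: yeast aged for seven days with compound at 30 °C before DHE staining; 100% = average MFI of all compound-treated wells on the plate with controls excluded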
# An asterisk follows results filed as active; i = inactive; . = not tested or not shown. Most compounds without a hit are left out; they make up all but 3.9% or so of the library.
SMILES,AHR act,HIF act,HGIII-sPLA2 inh,PLC-gamma1 inh,PLC-beta3 inh,CR mimetic SO
CN1CCC(N[C@@H](Cc2c[nH]c3ccccc23)C(=O)NCCCc2ccccc2)(C(=O)NCCc2c[nH]c3ccccc23)CC1,.,.,-59,7,7,.
CCOc1ccccc1NC(=O)CSc1ncnc2c1oc1ccccc12,6,69*,1,-1,0,111
COc1ccc(CC(NC(C)=O)C(=O)NC2CCN(C(=O)c3cccc(Cl)c3)CC2)cc1OC (configuration not stated),.,127*,-3,2,-2,.
O=C(Nc1ccc(N2CCOCC2)cc1)c1ccc(Cl)nc1,73*,0,.,.,.,112
Cc1ccc2nc(SCC(=O)Nc3ccc(F)cc3F)nc(=O)n2c1,-4,0,-5,-1,-4,88
COc1cccc(Nc2nc(-c3sc(NC(=O)CC(C)C)nc3C)cs2)c1,51*,-1,6,-16,-22,107
COc1cccc(/C=N/NC(=O)CNC(=O)C(c2ccccc2)c2ccccc2)c1O,3,14*,-24,-67,-101,98
O=C(c1ccccc1)N1CCN(c2ncnc3c2cnn3-c2ccccc2)CC1,61*,1,-2,-4,-2,86
COc1cc(-c2nnc(SCC(=O)NN=Cc3c[nH]c4ccccc34)n2-c2ccccc2)cc(OC)c1OC,.,.,-24,0,2,.
C/C(=N/Nc1cc(-c2ccccc2)nc(-c2ccccc2)n1)c1ccc(O)cc1,66*,3,-4,-24,-22,111
CCc1nc(Nc2ccc(F)cc2)c2oc3ccccc3c2n1,24,0,-5,-96,-143,103
Cc1ccc(C(=O)N/N=C/c2cc(Br)ccc2O)cn1,13,16*,-1,-27,-46,96
COc1cc(NC(=O)c2c(OC)cccc2OC)ccc1NC(=O)c1cc2ccccc2o1,72*,3,-5,-53,-67,108
CC(C)N(Cc1nc(-c2ccc3c(c2)OCO3)no1)Cc1nccn1C,61*,0,4,0,0,98
COc1ccc(OC)c(/C=N/NC(=O)Cc2nc3ccccc3[nH]2)c1,57*,-1,-25,-363,-450,92
CCOc1ccc(/C=N/NC(=O)c2c(C)n(C)c3ccc(OC)cc23)cc1,11,3,1,-1,-3,117
O=c1oc2ccc3ccccc3c2cc1-c1nnc(-c2cccs2)o1,52*,0,7,-110,-109,100
Cc1cccc(NC(=O)CSc2nnc(-c3cccnc3)n2Cc2ccco2)c1C,.,.,1,2,0,.
O=C(Cc1c(F)cccc1Cl)NNC(=O)Nc1ccc2c(c1)OCO2,53*,1,-1,-5,-10,102
Oc1ccc2ccccc2c1C=NCc1ccccc1,56*,.,2,1,-14,105
Nc1ccc2oc(-c3cc(Br)ccc3Cl)nc2c1,49*,2,.,.,.,98
COc1ccc(Cl)cc1N(C(C)=O)c1nc(C)cc(C)c1C#N,54*,-1,-4,2,4,93
CC(=O)N1CCC(C(=O)N2CCN(S(=O)(=O)c3ccc(F)cc3)CC2)CC1,1,0,0,7,-4,90
COc1cc(CN2CCc3ccccc3C2)ccc1O,5,1,-2,1,-5,94
COc1cccc(C(=O)Nc2ccc3c(c2)OC[C@H](C)N(CCc2ccccc2)C[C@@H](C)[C@@H](OC)CN(C)C3=O)c1,.,.,-5,1,-1,.
SMILES,AHR act,HIF act,HGIII-sPLA2 inh,PLC-gamma1 inh,PLC-beta3 inh,CR mimetic SO
COc1ccc(-c2nnc(SCC(=O)NN=C/C=C\c3ccco3)n2-c2ccc(OC)cc2)cc1,.,.,-16,-5,-9,.
Cc1cc(C)c(S(=O)(=O)Nc2ccc3c(c2)CCC3)c(C)c1,14,1,-22,13*,4,112
COc1ccc(O)c(/C=N/NC(=S)NCCc2ccccc2)c1,13,1,18,i,i,85
CCCc1nc2ccccc2c(=O)n1/N=C/c1ccccc1O,-1,13*,-2,4,2,103
O=C(Nc1ccc(F)cc1)OCc1cn(Cc2ccccc2C(F)(F)F)nn1,.,.,-13,-1,1,.
CC(Oc1ccc2c(-c3ccccc3)cc(=O)oc2c1)C(=O)NCCCn1ccnc1 (configuration not stated),-1,0,-10,0,-1,100
O=C(Nc1cnccn1)Nc1ccccc1Cl,47,0,1,3,8,84
OC1COC(c2ccccc2)OC1C(O)C1OC(c2ccccc2)OCC1O (configuration not stated),.,.,5,1,0,.
CC(=O)Nc1ccc(N=C(C2=C(O)c3ccccc3C2=O)c2ccccc2)cc1,64*,1,1,-4,-8,143
CC(C)(C)C(=O)OC12CCCN(C1)/C(=C/c1ccc(C#N)cc1)C2 (configuration not stated),.,.,3,0,-2,.
O=C(CSc1nnc(-c2ccc3c(c2)OCO3)o1)Nc1ncc(Cl)cc1Cl,133*,1,-18,-4,-6,110
Cc1ccccc1-n1c(=O)n(Cc2ccc(C(=O)O)cc2)c(=O)c2[nH]cnc21,1,37*,2,-2,-3,99
CC(C)c1ccc(NC(=O)OC2CCC23CCC(c2ccccc2)CC3)cc1 (configuration not stated),.,.,0,-3,0,.
COc1ccc(N=C2C(=O)N3CCCc4cccc2c43)cc1,7,392*,5,0,3,115
COC(=O)Cc1ccc(NC(=S)NC(C)(C)C)cc1,0,25*,12,4,1,92
CCOc1ccccc1NC(=O)Nc1ccc2c(c1)CCC2,78*,2,1,-3,-9,106
COc1cc(/C=C/C(=O)NCc2ccccn2)cc(OC)c1OC,12,0,0,-18,-20,98
N/C(=N\OC(=O)c1ccc(Cl)cc1Cl)c1ccccc1,82*,-1,-4,-2,1,138

# Screening data (PubChem)
